Paper PMC7862700, “An all-to-all approach to the identification of sequence-specific readers for epigenetic DNA modifications on cytosine”

Columns and labels:
Assay in all cases: DAPPL (digital affinity profiling via proximity ligation, sequencing); 10 mM Tris-HCl pH 7.5, 50 mM NaCl, 1 mM DTT, 4% glycerol, room temperature, 30 min; GST-TFs on glutathione beads, 16-mer random dsDNA library, 0.1% formaldehyde crosslink after washing; high values mean tight binding
Conditions in all cases: protein: recombinant; tags: N-terminal GST; dsDNA, one strand shown
[1] = biological target: T1, FLI1 (Homo sapiens, UniProt Q01543 1-452)
T1 sequence: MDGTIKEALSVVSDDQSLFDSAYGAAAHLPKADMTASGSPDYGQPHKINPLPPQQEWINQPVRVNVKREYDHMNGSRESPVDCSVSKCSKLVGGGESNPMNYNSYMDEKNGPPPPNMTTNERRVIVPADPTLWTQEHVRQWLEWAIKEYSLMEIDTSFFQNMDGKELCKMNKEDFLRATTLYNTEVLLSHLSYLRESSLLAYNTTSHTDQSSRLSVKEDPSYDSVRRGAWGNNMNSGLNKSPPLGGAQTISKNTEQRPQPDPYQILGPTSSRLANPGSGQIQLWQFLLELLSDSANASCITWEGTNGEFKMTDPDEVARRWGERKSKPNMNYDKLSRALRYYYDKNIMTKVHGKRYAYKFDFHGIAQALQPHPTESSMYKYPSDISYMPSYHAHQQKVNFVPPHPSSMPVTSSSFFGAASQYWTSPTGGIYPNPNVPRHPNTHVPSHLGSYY
Method in brief: (§1)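 Sequencing on an Illumina NextSeq500 followed washing, crosslinking with 0.1% formaldehyde, proximity ligation (BsaI/T4 ligase, 1 h, 37 °C) and PCR amplification of pools that had been incubated for 30 min at room temperature with 200 nmole of a random double-stranded 16-mer DNA library in Tris/NaCl/DTT/glycerol buffer. Each pool held DNA-barcoded human transcription factors, expressed in yeast as GST fusions and captured on glutathione beads, plus a tag-only sample. Binding signal is a hexamer's read frequency for a factor divided by its frequency in the tag-only sample.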

[2] = biological target: T2, ERG (Homo sapiens, UniProt P11308 1-479)
T2 sequence: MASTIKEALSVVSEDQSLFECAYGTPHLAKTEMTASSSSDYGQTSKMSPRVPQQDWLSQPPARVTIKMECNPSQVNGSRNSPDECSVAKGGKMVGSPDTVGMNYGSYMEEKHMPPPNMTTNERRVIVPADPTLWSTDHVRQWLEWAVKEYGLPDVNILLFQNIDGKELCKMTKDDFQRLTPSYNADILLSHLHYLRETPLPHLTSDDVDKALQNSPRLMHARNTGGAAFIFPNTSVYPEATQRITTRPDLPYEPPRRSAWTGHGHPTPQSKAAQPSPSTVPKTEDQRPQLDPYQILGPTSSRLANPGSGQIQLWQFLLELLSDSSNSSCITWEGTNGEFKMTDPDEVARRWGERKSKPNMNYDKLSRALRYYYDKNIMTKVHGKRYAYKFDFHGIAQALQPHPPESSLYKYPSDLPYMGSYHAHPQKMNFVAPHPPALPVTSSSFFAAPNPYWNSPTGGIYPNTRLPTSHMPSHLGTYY
Method in brief: as §1

[3] = biological target: SPI1 (Homo sapiens, UniProt P17947 1-270)
Method in brief: as §1

[4] = biological target: SPIB (Homo sapiens, UniProt Q01892 1-262)
Chain of SPIB (Q01892 whole entry): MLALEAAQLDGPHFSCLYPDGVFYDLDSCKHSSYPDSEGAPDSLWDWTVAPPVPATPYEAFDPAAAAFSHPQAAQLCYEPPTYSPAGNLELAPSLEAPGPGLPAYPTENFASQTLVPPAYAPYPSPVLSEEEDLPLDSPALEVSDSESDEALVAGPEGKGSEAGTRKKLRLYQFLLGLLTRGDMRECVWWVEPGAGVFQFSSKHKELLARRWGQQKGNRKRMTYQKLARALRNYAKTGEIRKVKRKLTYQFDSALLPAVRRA
Method in brief: as §1

[5] = biological target: T3, ELK3 (Homo sapiens, UniProt P41970 1-407)
T3 sequence: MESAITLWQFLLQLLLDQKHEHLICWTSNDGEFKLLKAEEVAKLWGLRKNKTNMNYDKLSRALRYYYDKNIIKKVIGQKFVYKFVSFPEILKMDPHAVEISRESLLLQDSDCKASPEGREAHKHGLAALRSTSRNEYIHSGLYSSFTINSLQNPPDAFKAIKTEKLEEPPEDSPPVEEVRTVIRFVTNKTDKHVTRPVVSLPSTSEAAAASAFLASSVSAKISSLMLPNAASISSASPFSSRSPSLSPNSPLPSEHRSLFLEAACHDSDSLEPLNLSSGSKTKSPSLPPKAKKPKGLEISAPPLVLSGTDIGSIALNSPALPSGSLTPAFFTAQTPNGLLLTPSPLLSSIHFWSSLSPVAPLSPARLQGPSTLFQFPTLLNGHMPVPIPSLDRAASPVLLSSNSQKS
Method in brief: as §1

[6] = biological target: T4, FEV (Homo sapiens, UniProt Q99581 1-238)
T4 sequence: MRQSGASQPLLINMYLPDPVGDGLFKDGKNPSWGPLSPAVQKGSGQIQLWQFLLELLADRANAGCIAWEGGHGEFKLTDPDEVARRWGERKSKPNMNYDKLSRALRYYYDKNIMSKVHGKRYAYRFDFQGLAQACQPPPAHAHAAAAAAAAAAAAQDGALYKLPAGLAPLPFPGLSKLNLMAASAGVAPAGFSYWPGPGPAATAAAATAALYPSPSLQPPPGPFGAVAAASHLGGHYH
Method in brief: as §1

[7] = biological target: ETV5 (Homo sapiens, UniProt P41161 1-510)
Chain of ETV5 (P41161 whole entry): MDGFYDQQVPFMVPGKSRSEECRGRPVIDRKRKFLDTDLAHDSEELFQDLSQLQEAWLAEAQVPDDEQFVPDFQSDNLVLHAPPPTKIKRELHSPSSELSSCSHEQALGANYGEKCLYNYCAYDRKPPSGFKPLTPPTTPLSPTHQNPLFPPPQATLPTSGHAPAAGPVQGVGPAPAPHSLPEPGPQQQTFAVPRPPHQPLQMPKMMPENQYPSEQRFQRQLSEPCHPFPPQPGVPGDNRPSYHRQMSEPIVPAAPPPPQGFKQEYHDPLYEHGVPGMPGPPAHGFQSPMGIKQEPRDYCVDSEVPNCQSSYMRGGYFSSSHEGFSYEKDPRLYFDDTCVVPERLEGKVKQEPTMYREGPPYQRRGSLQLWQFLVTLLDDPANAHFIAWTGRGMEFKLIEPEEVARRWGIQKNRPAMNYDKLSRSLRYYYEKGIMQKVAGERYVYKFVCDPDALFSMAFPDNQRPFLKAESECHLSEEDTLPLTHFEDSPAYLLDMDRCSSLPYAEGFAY
Method in brief: as §1

[8] = biological target: T5, SPIC (Homo sapiens, UniProt Q8N5J4 1-248)
T5 sequence: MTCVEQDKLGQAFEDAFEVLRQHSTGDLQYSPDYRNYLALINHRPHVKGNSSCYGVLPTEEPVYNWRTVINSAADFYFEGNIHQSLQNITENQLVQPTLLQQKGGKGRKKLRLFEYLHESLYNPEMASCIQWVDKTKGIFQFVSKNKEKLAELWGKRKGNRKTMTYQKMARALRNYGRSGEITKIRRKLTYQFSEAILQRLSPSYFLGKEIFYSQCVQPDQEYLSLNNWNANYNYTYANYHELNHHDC
Method in brief: as §1

[9] = biological target: ELF4 (Homo sapiens, UniProt Q99607 1-663)
Chain of ELF4 (Q99607 whole entry): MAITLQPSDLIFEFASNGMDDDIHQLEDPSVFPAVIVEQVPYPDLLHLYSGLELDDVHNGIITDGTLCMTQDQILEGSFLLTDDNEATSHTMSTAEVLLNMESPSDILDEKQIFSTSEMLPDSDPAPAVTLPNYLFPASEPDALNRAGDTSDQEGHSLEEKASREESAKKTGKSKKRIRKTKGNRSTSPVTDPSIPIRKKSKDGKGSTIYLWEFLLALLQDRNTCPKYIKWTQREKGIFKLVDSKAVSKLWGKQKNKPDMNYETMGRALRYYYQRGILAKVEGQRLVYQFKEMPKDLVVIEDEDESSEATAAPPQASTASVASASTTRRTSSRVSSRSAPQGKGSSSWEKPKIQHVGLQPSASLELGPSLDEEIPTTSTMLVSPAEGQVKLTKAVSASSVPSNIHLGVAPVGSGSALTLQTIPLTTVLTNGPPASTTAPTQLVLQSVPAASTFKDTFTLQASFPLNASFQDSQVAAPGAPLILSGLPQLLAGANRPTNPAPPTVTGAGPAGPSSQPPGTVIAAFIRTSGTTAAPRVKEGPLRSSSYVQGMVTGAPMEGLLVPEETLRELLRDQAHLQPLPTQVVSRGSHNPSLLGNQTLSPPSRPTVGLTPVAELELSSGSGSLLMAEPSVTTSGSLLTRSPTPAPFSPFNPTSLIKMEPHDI
Method in brief: as §1

[10] = biological target: ETV1 (Homo sapiens, UniProt P50549 1-477)
Chain of ETV1 (P50549 whole entry): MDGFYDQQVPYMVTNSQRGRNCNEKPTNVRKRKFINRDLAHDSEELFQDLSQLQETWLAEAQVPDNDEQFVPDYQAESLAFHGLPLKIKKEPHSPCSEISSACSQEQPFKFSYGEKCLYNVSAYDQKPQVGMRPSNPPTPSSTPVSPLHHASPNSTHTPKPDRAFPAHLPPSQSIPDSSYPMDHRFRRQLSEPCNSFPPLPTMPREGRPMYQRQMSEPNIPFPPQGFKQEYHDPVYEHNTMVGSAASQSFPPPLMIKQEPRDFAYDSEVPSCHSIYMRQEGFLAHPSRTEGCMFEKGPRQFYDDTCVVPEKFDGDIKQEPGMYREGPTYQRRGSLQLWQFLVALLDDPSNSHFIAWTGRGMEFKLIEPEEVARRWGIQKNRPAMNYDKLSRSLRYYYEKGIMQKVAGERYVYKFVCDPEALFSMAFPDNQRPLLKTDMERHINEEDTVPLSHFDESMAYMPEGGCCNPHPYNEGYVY
Method in brief: as §1

[11] = biological target: T6, ETV3L (Homo sapiens, UniProt Q6ZN32 1-361)
T6 sequence: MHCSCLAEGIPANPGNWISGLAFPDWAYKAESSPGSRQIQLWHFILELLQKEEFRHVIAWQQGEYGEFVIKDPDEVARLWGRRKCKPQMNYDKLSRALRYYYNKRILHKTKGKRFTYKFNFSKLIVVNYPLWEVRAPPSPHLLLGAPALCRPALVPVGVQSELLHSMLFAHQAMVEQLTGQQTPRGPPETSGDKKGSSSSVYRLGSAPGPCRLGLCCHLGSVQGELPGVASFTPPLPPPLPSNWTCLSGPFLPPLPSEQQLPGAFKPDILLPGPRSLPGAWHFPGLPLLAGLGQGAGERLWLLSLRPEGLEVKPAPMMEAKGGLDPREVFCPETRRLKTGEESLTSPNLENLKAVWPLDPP
Method in brief: as §1

[12] = biological target: T7, ETV3 (Homo sapiens, UniProt P41162-2 1-143)
T7 sequence: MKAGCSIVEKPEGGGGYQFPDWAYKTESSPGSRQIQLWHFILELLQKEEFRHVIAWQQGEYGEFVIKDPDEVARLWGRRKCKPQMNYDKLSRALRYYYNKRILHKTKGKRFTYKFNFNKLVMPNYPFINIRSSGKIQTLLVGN
Method in brief: as §1

[13] = biological target: ETV6 (Homo sapiens, UniProt P41212 1-452)
Chain of ETV6 (P41212 whole entry): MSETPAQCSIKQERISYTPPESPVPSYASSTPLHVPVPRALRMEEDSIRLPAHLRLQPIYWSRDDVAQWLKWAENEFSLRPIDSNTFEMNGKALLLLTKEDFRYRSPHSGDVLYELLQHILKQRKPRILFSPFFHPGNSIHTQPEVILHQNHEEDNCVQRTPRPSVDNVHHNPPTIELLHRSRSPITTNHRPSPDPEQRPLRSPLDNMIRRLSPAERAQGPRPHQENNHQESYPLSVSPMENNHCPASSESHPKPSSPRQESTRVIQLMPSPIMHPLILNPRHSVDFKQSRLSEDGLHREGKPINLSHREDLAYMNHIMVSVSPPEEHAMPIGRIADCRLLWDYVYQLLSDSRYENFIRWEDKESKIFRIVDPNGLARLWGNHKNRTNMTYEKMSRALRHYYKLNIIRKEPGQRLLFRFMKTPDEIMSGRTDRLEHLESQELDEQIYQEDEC
Method in brief: as §1

AGTGCC
binding signal [1]: 1.06 fold enrichment (6-mer frequency, TF over GST control) | binding signal [2]: 1.01 fold enrichment (6-mer frequency, TF over GST control) | binding signal [3]: 1.32 fold enrichment (6-mer frequency, TF over GST control) | binding signal [4]: 1.01 fold enrichment (6-mer frequency, TF over GST control) | binding signal [5]: 1.05 fold enrichment (6-mer frequency, TF over GST control) | binding signal [6]: 1.04 fold enrichment (6-mer frequency, TF over GST control) | binding signal [7]: 1.03 fold enrichment (6-mer frequency, TF over GST control) | binding signal [8]: 1.19 fold enrichment (6-mer frequency, TF over GST control) | binding signal [9]: 1.01 fold enrichment (6-mer frequency, TF over GST control) | binding signal [10]: 1.04 fold enrichment (6-mer frequency, TF over GST control) | binding signal [11]: 1.07 fold enrichment (6-mer frequency, TF over GST control) | binding signal [12]: 1.05 fold enrichment (6-mer frequency, TF over GST control) | binding signal [13]: 1.16 fold enrichment (6-mer frequency, TF over GST control)
